RORgamma inh: inhibitors of mouse ROR gamma transcriptional activity; Drosophila S2 Gal4-RORgamma UAS-luciferase reporter, 20 h; Potency, µM (titrated, usually from 53.6 µM), for inactives: at the top dose activity change, negative = inhibition, usual class: inhibitors; 5.4% of 310,000 active; P51450; further: nearly all actives have a fitted effect of over 60% in size
Target sequence (P51450 whole entry, looked up, the tested form may be a part): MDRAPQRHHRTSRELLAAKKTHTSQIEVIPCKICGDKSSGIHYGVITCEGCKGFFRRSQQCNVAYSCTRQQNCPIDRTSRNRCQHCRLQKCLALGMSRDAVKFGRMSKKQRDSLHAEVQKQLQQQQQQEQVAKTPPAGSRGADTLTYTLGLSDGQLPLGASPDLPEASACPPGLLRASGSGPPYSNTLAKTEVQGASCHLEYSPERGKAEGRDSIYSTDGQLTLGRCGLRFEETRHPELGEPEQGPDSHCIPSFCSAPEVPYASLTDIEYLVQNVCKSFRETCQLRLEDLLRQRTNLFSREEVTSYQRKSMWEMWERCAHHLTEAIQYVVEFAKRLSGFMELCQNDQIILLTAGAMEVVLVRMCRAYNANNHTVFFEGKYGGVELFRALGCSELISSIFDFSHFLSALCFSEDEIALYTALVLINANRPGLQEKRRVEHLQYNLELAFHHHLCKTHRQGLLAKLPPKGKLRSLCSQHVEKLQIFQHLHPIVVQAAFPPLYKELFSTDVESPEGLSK
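Schneider cells (Drosophila), stable Gal4 DBD–ROR gamma + UAS-luc; 1 hr cmpd preincubation; Cu2+ induction 700 uM final; 20 hr ambient; luminescence.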
TDP1 block: blocks human tyrosyl-DNA phosphodiesterase 1. recombinant TDP1, AlphaScreen DNA substrate cleavage. 0.28% of 350,000 active. Potency, µM (doses to about 130 µM), inactives show top-dose activity change, negative = inhibition, actives largely listed as inhibitors. Q9NUW8; further: nearly all actives have a fitted effect of over 40% in size
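E. coli-derived human Tdp1, 1 nM final. Cpd preinc 15 min RT; substrate 15 nM final, 5 min RT; AS bead mix 10 ug/ml final, 10 min RT. Signal loss = tyrosine-FITC cleavage. No-enzyme wells = max signal.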
TDP1 cell CPT: growth inhibition of DT40 Tdp1-/-;hTDP1 cells with camptothecin (screen for TDP1 inhibitors); chicken DT40 Tdp1-/-;hTDP1 cells + 20 nM CPT, ATP luminescence, 48 h; Potency, µM (top dose mostly 46.2 µM), inactives show at the highest dose activity change, negative = growth inhibition, actives largely listed as inhibitors; 12% of 420,000 active; further: nearly all actives have a fitted effect of over 55% in size
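Chicken DT40 Tdp1-/- cells stably complemented with human TDP1 were seeded at 400 cells/well in medium containing 20 nM camptothecin, exposed to pin-transferred compounds, and grown at 37 °C for at least 48 hr. Viability was read as ATP luminescence.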
TDP1 cell noCPT: qHTS for Inhibitors of human tyrosyl-DNA phosphodiesterase 1 (TDP1): qHTS in cells in absence of CPT | 15% of 420,000 active | AID 686978, 2013 | Potency, µM (highest dose often 46.2 µM), for inactives: top-dose activity change, negative = growth inhibition, actives largely listed as inhibitors | DT40 Tdp1-/- hTDP1 cells, no CPT, ATP luminescence, 48 h; further: nearly all actives have a fitted effect of over 55% in size
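Growth of hTDP1-complemented DT40 Tdp1-knockout cells is measured by ATP luminescence after at least 48 hr compound exposure at 37 °C, with DMSO substituting for the 20 nM CPT used in the parallel screen.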
Gal4-VP16 FLuc: counter-screen for ROR gamma inhibitors: Gal4-VP16 reporter; AID 2546; Drosophila S2 Gal4-VP16 UAS-luciferase, luminescence, 20 h; 3.5% of 310,000 active; Potency, µM (doses to about 53.6 µM), for inactives: at the top dose activity, negative = inhibition, usual class: inhibitors;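 further: Gal4-VP16 expression switched on by copper sulfate through the metallothionein promoter; nearly all actives have a fitted effect of over 50% in size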
Starred values were filed as active, the others as inactive; ? = inconclusive; · = no result given; [ ] = remark or other dose. Shown are actives, neighbours in structure and some others; about 19% of the full set was active somewhere. The call rests on the fitted dose curve; in most records, active means well fitted curve in the direction sought with a large enough effect; inconclusive means small, poorly fitted or top-dose-only effect, or another doubt; inactive means no such curve, though single readings can be large; an effect the other way counts as inactive or inconclusive. On the % scale 0 is the no-effect control and ±100 the full control effect; potency means the concentration at half of the fitted maximal effect.

SMILES | RORgamma inh | TDP1 block | TDP1 cell CPT | TDP1 cell noCPT | Gal4-VP16 FLuc
O=C(CCSc1nnc2ccccn12)Nc1ccc2c(c1)OCO2 | 9% | 2% | -1% | -7% | ?
COC(=O)c1[nH]c2ccc(C)cc2c1NC(=O)CN1CCN(C(=O)c2ccccc2)CC1 | -3% | 4% | ? | ? | -4%
c1ccc2c(c1)ccn2-n1ccc2ccccc21 | · | · | -54% | 13µM* | ·
COCCNC(=O)c1ccc2c(c1)N(Cc1cccc(Cl)c1)C(=O)c1ccccc1S2=O (stereo not given) | · | -1% | ? | ? | ·
Cc1cc(C(=O)CSc2nc3ccc(Cl)cc3[nH]2)c(C)n1CC1CCCO1 (stereo not given) | 0% | 10% | 9.2µM* | 5.8µM* | ?
NC(=S)N/N=C/c1c[nH]c2ccc(OCc3ccccc3)cc12 | 5µM* | 11% | ? | ? | 4.5µM*
c1ccc(CCNc2nc3ccccc3s2)cc1 | ? | -1% | -3% | ? | ?
Cc1cccc(N2CCN(CCCNC(=O)Cn3ncc4c([nH]c5ccccc54)c3=O)CC2C)c1 (stereo not given) | · | 2% | ? | 18µM* | ·
CCOC(=O)N1CCC(Nc2c(-c3ccccc3)c(=O)c2=O)CC1 | 16% | 1% | ? | 23µM* | 1%
CC(=O)Nc1ccc(OCCOc2ccccc2C(C)=O)cc1 | 3% | 7%[0.0935 µM] | -28% | -17% | 1%
O=C(NCc1cccc(Cl)c1)c1ccc(S(=O)(=O)Nc2cccc(C(F)(F)F)c2)cc1 | ? | 0% | ? | ? | ?
N#Cc1ccc(CN2CCN(C(=O)c3ccc(S(=O)(=O)NCc4ccco4)cc3)CC2)cc1 | · | 4% | 10µM* | 2.6µM* | ·
Cn1cc(C(=O)CCl)c2ccccc21 | 11µM* | 6% | 2.3µM* | 4.6µM* | 7.9µM*
CC1=NN(S(=O)(=O)c2ccc(Cl)cc2Cl)C(=O)c2ccccc2O1 | 14% | · | 16µM* | 16µM* | 2%
O=C(COC(=O)c1ccc(Br)o1)Nc1cccc(S(=O)(=O)N2CCOCC2)c1 | · | 1% | -29% | -24% | ·
CCc1cccc(NS(=O)(=O)c2ccc3c(c2)CC(C)N3C(=O)C2CC2)c1 (stereo not given) | · | 5% | 6.5µM* | 3.7µM* | ·
CCOc1ccc(NC(=O)[C@@H]2CCCN2C(=O)c2cccs2)cc1S(=O)(=O)N1CCCCC1 | · | 1% | -2% | 7% | ·
CCOc1ccccc1N(CC)C(=O)c1nn(C)c2c1CSc1ccccc1-2 | -11% | 1% | 26µM* | ? | -1%
Cc1ccc(-n2nnnc2SC(C(=O)c2c[nH]c3ccccc23)c2ccccc2)cc1 (stereo not given) | -1% | -1% | 0% | -2% | ?
O=C(NC(=S)Nc1c(F)cc(F)cc1Br)c1ccc2c(c1)OCCO2 | 7.9µM* | 8% | -18% | -15% | ?
O=C(O)c1cc(N/N=C/c2ccc3c(c2)OCCO3)ccc1Cl | ? | 0% | -11% | -10% | 11µM*
CC(C)(C)OC(=O)NCc1ccc(CNC(=O)c2[nH]cnc2C(=O)N[C@@H](Cc2ccccc2)C(=O)OC(C)(C)C)cc1 | 11µM* | · | 18µM* | 21µM* | 20µM*
Cc1ccccc1C(OCC(O)CN1CCC(C(N)=O)CC1)c1ccccc1 (stereo not given) | -6% | 3% | 2% | 10% | 11%
COCCCN1C(=O)C(=O)/C(=C(/O)c2ccc(C)cc2)C1/C=C/c1ccccc1 (stereo not given) | 6% | -4% | 7% | -12% | -20%
COCCN1Cc2cccc(C(=O)NCc3ccccc3OC)c2C1=O | -1% | -2% | -12% | 0% | 0%
SMILES | RORgamma inh | TDP1 block | TDP1 cell CPT | TDP1 cell noCPT | Gal4-VP16 FLuc
CN(C)c1cccc(-c2cc(Nc3ccc(C(C)(C)C)cc3)ncn2)c1 | · | · | 21µM* | ? | ·
COc1ccc(/C=N/Nc2nc3ccccc3[nH]2)c(OC)c1OC | 13µM* | 9% | ? | ? | -25%
Cc1cccc(NC(=O)Cn2c(=O)n(CCc3ccccc3)c(=O)c3ccccc32)c1 | · | 2% | -19% | ? | ·
Cc1cc(C)c(NC(=O)CN(C)C(=O)CCC(=O)c2ccc(C)s2)c(C)c1 | · | 2% | -24% | -9% | ·
Cc1cc(N)n(-c2ncnc3scc(-c4ccc(Cl)cc4)c23)n1 | -23% | 2%[56.1 µM] | -1% | -21% | -10%
CN(Cc1cn(-c2ccccc2)nc1-c1ccc2c(c1)OCO2)Cc1nccn1C | 11µM* | 6% | 26µM* | 23µM* | 11µM*
CCOC(=O)C(CC)n1nc(C)c2c(C)n(-c3ccc(C)cc3)nc2c1=O (stereo not given) | · | 3% | 18µM* | 16µM* | ·
CC(=O)c1ccn(S(=O)(=O)c2ccc(Cl)cc2)c1 | 27% | 6% | -11% | -14% | 12%
CCn1c(SCC(=O)NC2CCCCC2)nnc1-c1cc2cccc(OC)c2o1 | -23% | 0% | ? | 23µM* | -3%
COc1ccc2nc(NC(=O)C3CC(=O)N(c4ccc5c(c4)OCCO5)C3)sc2c1 (stereo not given) | · | 14% | ? | ? | ·
c1ccc2c(-c3nnc4n3CCCCC4)cc(-c3ccncc3)nc2c1 | -11% | 0% | -19% | -30% | -3%
COc1ccccc1Cn1c(=O)[nH]c2cccnc21 | -9% | 5% | -26% | -6% | -8%
CCOc1ccccc1N1Cc2ccccc2C1 | -6% | 12% | ? | -22% | 17%
CC1(C)CC(C)(c2ccc(O)cc2O)N(c2ccc3ccccc3c2)C(=S)N1 (stereo not given) | 7.9µM* | 5% | ? | ? | ?
CCn1c(O)c(/C=N/N=C2CCCC2)c2ccc(C3=NNC(=O)CC3)cc21 | 12% | 3% | ? | -25% | -5%
Cc1cccc(OCC(=O)NCC(=O)N/N=C/c2ccc(O)cc2O)c1 | ? | 1% | 16µM* | 5.8µM* | -13%
Cc1ccc(N2CCN(C(=O)c3cnn(-c4ccc(F)cc4F)c3C3CCN(C(=O)OC(C)(C)C)CC3)CC2)c(C)c1 | · | 4% | 16µM* | 23µM* | ·
CCn1cc(CNC(=O)c2cc(-c3cc(OC)ccc3OC)nc3ccccc23)c(C)n1 | 31% | 1% | ? | 23µM* | -8%
S=C1NCN(Cc2ccccc2)CN1 | 2% | 5% | -1% | 0% | 0%
COc1ccc(-c2c(-c3cccc(C)c3)oc3ccc(-c4ccc5c(c4)OCO5)cc23)cn1 | · | · | ? | 8.2µM* | ·
CC1=C(C(=O)N2CCN(c3cccc(Cl)c3)CC2)C2(CCCCC2)OC1=O | · | 2% | ? | 21µM* | ·
Cc1cccc(NC(=S)NCc2ccc3c(c2)cc(C)n3C)c1C | 2% | 8% | 12µM* | 15µM* | -17%
O=C(Cn1c(=O)oc2ccccc21)Nc1cccc(Cl)c1 | 6% | · | ? | ? | 18%

Bioassay records as filed in PubChem.
